Source: ChEMBL document CHEMBL3988442, “University of Dundee, Small-Polar-MMV Screening Library” (2021)
The campaign covered roughly 38,000 compounds. About 1,200 (3.2%) showed an effect of 50% or more. The median lay at about -58%. This excerpt belongs to a sample that is enriched for strong results.

tested on: Plasmodium falciparum; assay: Calibr Malaria Delayed Death Assay SOP; type: functional, organism-based; parameters: scale not given: in the data most compounds retested in dose-response had high values; conditions: concentration 4.99e-06 (unit not given; other assays of the set use mol/L)

Compound | Percent Effect
O=C(Nc1cnn(Cc2ccc(F)cc2Cl)c1)C1CC1 | -1.724%
Cc1oncc1C(=O)N1CCC2(CCN(Cc3cccnc3)C2=O)C1.O=C(O)C(F)(F)F (centres undefined) | -151.7%
Cc1sc2nc(C(F)(F)F)nc(N3CCC(NS(C)(=O)=O)CC3)c2c1C | 27.92%
CCC(NC(=O)CC(F)(F)F)c1ccccc1OCC(=O)N1CCCC1 (centres undefined) | 15.61%
CC(=O)N1CCC(C(=O)NCc2ncc(-c3ccccc3)o2)CC1 | -123.2%
CNC(=O)C1CCN(S(C)(=O)=O)CC1 | -158.4%
COc1ccc(CN2CCOC[C@H](Oc3cccnc3)C2)cc1 | -114.4%
NCC(=O)N1CCC(c2cncc(Oc3cccnc3)n2)CC1 | -100.1%
CC(C)COC[C@H]1CC[C@H]2[C@H](CCN2C(=O)c2ccncc2F)O1.O=C(O)C(F)(F)F | -129.5%
CCCC1(CNCc2ncc[nH]2)CCC1 | 24.35%
COCC(c1ccccn1)N(C)C(=O)c1cc(-c2ccccc2O)n[nH]1 (centres undefined) | -47.61%
Cc1ocnc1C(=O)N1CC[C@@H](O)[C@@H](O)[C@H](N2CCC(F)(F)CC2)C1 | -140.1%
Cc1ccc(O)c(CNCC(C)c2nc3ccccc3o2)n1 (centres undefined) | 62.12%
CC(=O)N(c1ccc(C)cc1)c1nc(CN2CCCC(C)C2)cs1 (centres undefined) | 82.35%
NS(=O)(=O)c1cnn(CCC(=O)N(C2CCCCC2)C2CC2)c1 | -77.61%
CN(Cc1ccccc1)CC1CC2(CO1)CN(Cc1nccs1)C2 (centres undefined) | 3.92%
Cn1cc(CN2C[C@@H]3COC[C@]3(COCC3CC3)C2)cn1.O=C(O)C(F)(F)F | -16.85%
CC(C)c1cc(-c2cnn(C)c2C2CC2)c(C#N)c(N)n1 | -61.18%
c1cc(-c2cnccn2)cc(-c2ccn(CCN3CCCC3)n2)c1 | 67.88%
Cc1cnc(C(=O)N2CCCC(n3cccn3)C2)cn1 (centres undefined) | -66.69%

Compound | Percent Effect
COCCN(Cc1cccnc1)S(=O)(=O)c1ccc(F)cc1C | -88.98%
CCCSc1nn(CCN(C)C)c2nc3sc(C)c(CC)c3c(=O)n12 | 46.83%
CC1CN(C(=O)NCCc2nc(C(C)C)no2)CCO1 (centres undefined) | -93.77%
Cc1ccc(N2CCN(C(=O)CCc3ccc(O)cc3)CC2=O)cc1 | -38.56%
Cn1cc(CN2CCCN(CCCc3ccccc3)CC2)cn1 | -23.65%
Cc1cnc(NC(=O)CSC2CCc3ccccc3NC2=O)s1 (centres undefined) | -9.765%
O=C(Nc1nnc[nH]1)C(c1cccc(F)c1)N1CCOCC1 (centres undefined) | -17.23%
O=C1NCCCC12CCN(Cc1ccc(SC3CCCCC3)o1)C2 (centres undefined) | 54.2%
COCCCC1(C(=O)O)CCCN(C(=O)c2ccc(Cl)cc2F)C1 (centres undefined) | -104.4%
COc1cc2c(cc1CN1CCCCC1CN1CCOCC1)CCC2 (centres undefined) | 64.85%
CC(C)c1cc(NC(=O)c2ccc([S+]([O-])C(C)C)cc2)[nH]n1 (centres undefined) | -180.3%
CC(C)[C@H](N)c1nnc(SCC(=O)Nc2ccc(Br)cc2)o1.Cl | -137.1%
Cc1ncsc1-c1nnc(C2CCN(Cc3ccccc3Cl)CC2)o1 | -108%
COc1ccc(CN2C[C@@H]3COC[C@H](N4CCN(C)CC4)[C@@H]3C2)cc1.O=C(O)C(F)(F)F.O=C(O)C(F)(F)F.O=C(O)C(F)(F)F | 39.43%
CCn1c(CN(C)Cc2csc(C)n2)nc2cc(F)ccc21 | 60.85%
CCc1nn(C)c(Cl)c1CN1CCCC(c2cc(O)nc(C)n2)C1 (centres undefined) | 11.23%
CC(C)[C@@H]1CN(Cc2ccccn2)C[C@H]1NS(=O)(=O)N(C)C | -49.07%
CS(=O)(=O)N1C[C@H]2CCC[C@@]2(COc2ccccn2)C1.O=C(O)C(F)(F)F | 2.668%
c1ccc(Cc2noc(CN3CCCCC3Cn3cccn3)n2)cc1 (centres undefined) | -99.91%
Cc1ccsc1CN(c1nc(CCN)nc2ccccc12)C1CC1 | 51.16%

Compound | Percent Effect
CC(c1ccc(F)c(F)c1)N1CCN(Cc2nccn2C)CC1 (centres undefined) | -18.79%
COc1ccc2nnc(CCC(=O)Nc3nc4c(s3)CCC4)n2n1 | -9.679%
Cc1nc(CN2CC[C@H](OCC3CC3)[C@@H]2Cc2cccnc2)cs1.O=C(O)C(F)(F)F.O=C(O)C(F)(F)F | 60.39%
NC(=O)c1c(SCCN2CCCCC2)sc2c(O)cc(=O)[nH]c12 | 1.518%
COc1ncccc1CN1CCC2(CC1)CN(c1ccccn1)CCO2.O=C(O)C(F)(F)F.O=C(O)C(F)(F)F.O=C(O)C(F)(F)F | 55.38%
O=C(CN1C=Nc2ccccc2S1(=O)=O)NCc1ccccc1F | -61.62%
Cc1cc(C)n(C2CN(CC(O)c3cc(F)ccc3F)C2)n1 (centres undefined) | 84.13%
CN1CCNC(=O)C1CC(=O)NCCc1cnn(-c2ccccc2)c1 (centres undefined) | -54.63%
Cn1cc(CN2CCCC3(COCCN(Cc4c[nH]nn4)C3)C2)cn1.O=C(O)C(F)(F)F.O=C(O)C(F)(F)F (centres undefined) | -58.09%
CC(NCCCN1CCCC1=O)c1cc(Br)ccc1F (centres undefined) | 40.27%
COC(=O)c1ccc(C(=O)N2CCC(c3nnc(C)s3)CC2)cc1 | -39.58%
CC1(C)CC(N(Cc2cccnc2)Cc2cccc(F)c2)CC(C)(C)N1.O=C(O)CC(O)(CC(=O)O)C(=O)O | 75.47%
CCN1CCCC(O)(CNCc2ccc3c(c2)OCO3)C1 (centres undefined) | 14.07%
CNS(=O)(=O)c1cccc(C(C)NCc2cccc(O)c2)c1 (centres undefined) | 1.026%
CCCN1CCCn2nc(CNS(=O)(=O)c3ccc(F)cc3)cc2C1 | -65.3%
COCCN(C)c1nc(-c2ccncc2)nc2c1CCN(C(C)=O)C2 | -64.34%
CCS(=O)(=O)N1CC(c2nc(-c3ccsc3)no2)C1 | -143.6%
O=C(O)C(F)(F)F.O=S(=O)(C1CC1)N1CCO[C@H]2[C@@H](Oc3cccnc3)CC[C@@H]21 | -17.81%
Cn1cc(Br)c(C(=O)NCCCn2cc(Cl)cn2)n1 | -63.62%
